Only some compounds are listed: those with a hit (about 1.3% of all), similar ones and a draw of the others.
LYPLA1 counter: LYPLA1 inhibitors, primary screen, counter-screen for PME1 inhibitor project, biochemical, fluorescence polarization, FP-Rh probe ABPP; inhibition, % at 5.9 µM; AID 2174, 2009; Acyl-protein thioesterase 1 (Homo sapiens), O75608; 0.16% of 320,000 active; recombinant LYPLA1;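 active = inhibition above the mean of all tested compounds plus 3 SD, set per campaign, cut at about 14% in these data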;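 note: inhibitors block serine hydrolase probe labeling of LYPLA1 so polarization falls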
LYPLA2 inh: LYPLA2 inhibitors, primary screen, counter-screen for PME1 inhibitor project, biochemical, fluorescence polarization, FP-Rh probe ABPP; Acyl-protein thioesterase 2 (Homo sapiens), O95372; recombinant LYPLA2; inhibition, % at 5.9 µM; 0.38% of 320,000 active; AID 2177, 2009;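 active = inhibition above the screen-wide mean plus 3 SD, limit set per campaign, cut at about 26% in these data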
Target sequence (O95372 whole entry, looked up): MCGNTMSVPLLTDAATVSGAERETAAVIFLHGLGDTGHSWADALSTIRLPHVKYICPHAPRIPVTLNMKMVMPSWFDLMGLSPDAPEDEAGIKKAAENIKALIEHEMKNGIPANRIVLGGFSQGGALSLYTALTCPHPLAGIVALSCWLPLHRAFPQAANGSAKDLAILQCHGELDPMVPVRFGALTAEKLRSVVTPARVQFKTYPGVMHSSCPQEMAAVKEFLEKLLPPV
Fam108B inh: mouse Fam108B serine hydrolase inhibitors, primary screen, counter-screen for RBBP9 inhibitor project, biochemical, fluorescence polarization; recombinant Fam108B, FP-Rh probe fluorescence polarization; inhibition, % at 9.51 µM; 0.33% of 300,000 active;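 active = inhibition above the screen mean inhibition plus 3 SD, computed separately per campaign, cut at about 18% in these data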;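 note: inhibitors lower polarization as less probe binds the enzyme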
PREPL inh: PREPL enzyme inhibitors, primary screen, biochemical, fluorescence polarization; Prolyl endopeptidase-like (Homo sapiens), Q4J6C6; recombinant PREPL, fluorescence polarization activity-based probe; inhibition, % at 5.96 µM; 0.68% of 320,000 active; AID 2751, 2010; in the data active = inhibition above about 43%
PME-1 primary: PME-1 inhibitors via competitive probe labeling, primary screen, biochemical, fluorescence polarization, FP-Rh probe, HTS; recombinant PME-1; inhibition, % at 5.9 µM; 0.53% of 320,000 active;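 active = inhibition above the campaign mean of all compounds plus 3 SD, cut at about 26% in these data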;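 note: competitive labeling of PME-1 active site by serine hydrolase directed probe; inhibitors block probe labeling so polarization falls and inhibition rises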
Target sequence (Q9Y570 whole entry, looked up): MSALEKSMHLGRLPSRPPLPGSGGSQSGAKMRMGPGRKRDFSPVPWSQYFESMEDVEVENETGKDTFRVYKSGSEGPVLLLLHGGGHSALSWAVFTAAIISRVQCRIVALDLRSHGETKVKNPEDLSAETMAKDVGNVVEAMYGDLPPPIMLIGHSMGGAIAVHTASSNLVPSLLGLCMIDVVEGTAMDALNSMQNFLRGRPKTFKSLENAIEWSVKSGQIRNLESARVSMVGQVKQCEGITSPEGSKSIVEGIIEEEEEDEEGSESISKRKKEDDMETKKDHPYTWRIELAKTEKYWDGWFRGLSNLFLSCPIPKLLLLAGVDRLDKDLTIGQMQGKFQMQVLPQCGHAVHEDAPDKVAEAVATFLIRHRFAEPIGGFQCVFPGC
LYPLA2 conf: LYPLA2 inhibitors, retest, confirmation, counter-screen for PME1 inhibitor project, biochemical, fluorescence polarization, FP-Rh probe ABPP; shares compounds with LYPLA2 inh; recombinant LYPLA2; inhibition, % at 5.9 µM; 72% of 1,100 active;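 active = mean inhibition across replicates above the hit cutoff set in the primary screen, cut at about 26% in these data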;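 note: blocked labeling of the enzyme by serine hydrolase FP-Rh probe lowers polarization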
LYPLA2 ABPP: LYPLA2 inhibitors in proteome, late-stage follow-up, gel-based competitive ABPP, fluorescence, assay provider. shares compounds with LYPLA2 inh. rhLYPLA2 in mouse brain proteome, gel ABPP FP-Rh. inhibition, % at 20 µM. 30% of 150 active. AID 652029, 2013;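 active = inhibition of LYPLA2 enzyme probe labeling above about 50%, limit read from the data; inactive = inhibition below that limit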;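 note: loss of FP-Rh probe labeling of the LYPLA2 gel band measured as band density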
Numbers stand for hits; 0 = inactive; - = no result shown.

SMILES	LYPLA1 counter	LYPLA2 inh	Fam108B inh	PREPL inh	PME-1 primary	LYPLA2 conf	others
Cc1ccc(NC(=O)Nc2ccc3c(c2)C(=O)OC3)cc1Cl	0	0	0	0	0	-
CC1(c2cccc(Br)c2)NC(=O)N(CC(=O)Nc2ccc3c(c2)OCCO3)C1=O (centres undefined)	-	-	-	0	-	-
CCN1/C(=C/C=C/c2sc3ccccc3[n+]2CC)Sc2ccccc21	0	0	0	0	0	-
Cc1ccccc1OCCCC(=O)Nc1ccc(S(=O)(=O)Nc2onc(C)c2C)cc1	0	0	0	0	0	-
COc1ccc(N2CCN(C(=O)CSc3nc4[nH]ncc4c(=O)n3-c3cccc4ccccc34)CC2)cc1	0	34	0	0	0	30
O=C(CN1CCN(C(=O)N2CCOCC2)CC1)Nc1cc(Cl)ccc1Cl	0	0	0	0	0	-
CC(=O)Nc1ccc(N/C=C2/CCCC2=O)cc1	0	0	0	0	0	-
O=C1N=C(N2CCN(c3ccccc3)CC2)S/C1=C/c1cccs1	0	33.6	0	0	0	38.2
O=C(Nc1ccc(N2CCN(C(=O)c3ccc(Cl)cc3)CC2)cc1)c1ccc2c(c1)OCCO2	0	58.2	0	0	0	63.4	LYPLA2 ABPP=0
COc1ccc(/[N+]([O-])=C/c2ccoc2)cc1	0	0	-	0	0	-
COC(=O)c1ccc(NC(=O)Cn2nc(C)cc2C)cc1	0	0	0	0	0	-
CCC1CCCCN1CCCNC(=O)CNC(=O)c1nn(-c2ccc(OC)c(Cl)c2)c(=O)c2ccccc12 (centres undefined)	0	0	0	0	0	-
CCc1ccc(C(=O)Cn2cnc3cc([N+](=O)[O-])ccc3c2=O)cc1	0	46	0	0	0	37
COc1ccc(CCNC(=O)CCCOc2ccc(C)cc2)cc1OC	0	0	0	0	0	-
COc1cccc(C(=O)NCC2CCN(c3ccc(S(=O)(=O)N4CCOCC4)cc3)CC2)c1	0	29.3	0	0	0	0
Cc1c([N+](=O)[O-])cc(C(=O)Nc2ccc(Cc3ccncc3)cc2)cc1[N+](=O)[O-]	0	29	0	0	0	28
Nc1nc(Nc2ccccc2Cl)cc(=O)[nH]1	0	0	0	0	0	-
Cc1ccc2[nH]c3c(c2c1)CN(C(=O)CN1CCCc2ccccc21)CC3	0	0	0	0	0	-
COc1cc(CN2CCCC(C(=O)c3ccc4c5c(cccc35)CC4)C2)cc(OC)c1O (centres undefined)	0	0	0	0	0	-
CCCCn1c(N)c(N(CCOC)C(=O)CSc2nnc(-c3ccc(F)cc3)n2N)c(=O)[nH]c1=O	0	0	0	0	0	-
CN(Cc1ccc(C(F)(F)F)cc1)C(=O)c1ccc(Oc2ccccc2)cc1	0	29	0	0	0	0
COc1ccc(/C=N/N2CCN(Cc3ccc(C)cc3)CC2)cc1Br	0	26	0	0	0	0
O=C(c1cc(COc2ccc(F)cc2Cl)on1)N1CCCC(OCc2cccnc2)C1 (centres undefined)	0	0	0	0	0	-
COc1ccc(C(=O)Nc2ccc(N3CCN(C(=O)c4cccs4)CC3)cc2)cc1Br	0	29.5	0	0	0	27.3
CC(C(=O)O)N1CCCCC1 (centres undefined)	0	0	0	0	0	-
SMILES	LYPLA1 counter	LYPLA2 inh	Fam108B inh	PREPL inh	PME-1 primary	LYPLA2 conf	others
N#Cc1ccc(CN2CCN(C(=O)Cn3nc(C(N)=O)c4ccccc4c3=O)CC2)cc1	0	29.3	0	0	0	0
Cc1nc2ccccn2c1CN(C)C(=O)C1CCC(=O)N(CCc2cccc(F)c2)C1 (centres undefined)	0	0	0	0	0	-
O=C1C(Nc2ccccc2)=C(N2CCCCC2)C(=O)c2ccccc21	0	0	0	0	0	-
CN(c1ccccc1)S(=O)(=O)c1ccc(Cl)c(C(=O)NCC(c2ccco2)N2CCCC2)c1 (centres undefined)	0	0	-	0	0	-
O=C(NCc1cccnc1)c1ccc(NC(=O)c2ccc([N+](=O)[O-])cc2)cc1	0	37.4	0	0	0	30.4
COc1ccc(OC)c(-c2cc(C(=O)Nc3c(C)nn(Cc4ccccc4C)c3C)no2)c1	0	63.7	0	0	0	54.6	LYPLA2 ABPP=50.0
O=C(CN1CCN(c2ccccc2)CC1)Nc1ccc(-n2cnnn2)cc1	0	0	0	0	0	-
COc1ccc2c(c1)C(=O)[C@@H](O)[C@H](c1ccc(OC)c(Br)c1)O2	0	70	0	0	0	70	LYPLA2 ABPP=63
O=C(Cc1ccc([N+](=O)[O-])cc1)N1CCN(c2ccc([N+](=O)[O-])cc2)CC1	0	69	0	0	0	69	LYPLA2 ABPP=70
Cc1cc(/C=C2\SC(=O)N(CC(=O)Nc3ccccc3F)C2=O)c(C)n1C	0	41.9	0	0	0	26.2
Nc1ncnc(Nc2ccccc2Cl)n1	0	0	0	0	0	-
O=C(c1ccc(Cn2c(=O)[nH]c3ccccc3c2=O)cc1)N1CCN(c2ccccc2)CC1	0	35	0	0	0	28
COc1cccc(N2CCN(C(=O)C3CCN(S(=O)(=O)c4ccc5c(c4)CC(C)N5C(C)=O)CC3)CC2)c1 (centres undefined)	0	40	0	0	0	49
O=C(c1cc(COc2ccc(F)cc2Cl)on1)N1CCC(OCc2cccnc2)CC1	0	32	0	0	0	33
COc1ccc(OCc2nnc(SCC(=O)NC3CC4CCC3C4)o2)cc1 (centres undefined)	0	0	0	0	0	-
CC(=O)c1ccc(N2CCN(C(=O)Nc3ccc(Cl)cc3)CC2)cc1	0	27.0	0	0	0	0
COc1ccc(CCNc2ncnc3c2nnn3Cc2ccccc2)cc1OC	0	0	0	0	0	-
O=Cc1cccc(Oc2ccc([N+](=O)[O-])cc2[N+](=O)[O-])c1	0	42	0	0	0	27
COc1ccc(CCNc2oc(-c3ccc(OC)c(OC)c3)nc2P(=O)(OC)OC)cc1OC	0	28	0	0	0	0
CCCCn1c(CN2CCN(c3cccc(Cl)c3)CC2)nc2c1c(=O)[nH]c(=O)n2C	0	0	0	0	0	-
CCOC(=O)c1cnc(-n2nc(C)cc2C)nc1Nc1ccc(OC)cc1	0	0	0	0	0	-
Cc1ccc(Oc2ccc3c(c2)C(=O)N(c2ccc(S(=O)(=O)Nc4nccs4)cc2)C3=O)cc1	0	63	0	0	0	54	LYPLA2 ABPP=53

Bioassay records (PubChem BioAssay)
